High-throughput results from PubChem BioAssay.
ALOX12 inh – blocks human arachidonate 12S-lipoxygenase; P18054; purified 12hLO, xylenol orange hydroperoxide absorbance; Potency, µM (doses to about 108 µM), inactives show top-dose activity change, negative = inhibition, hits mostly inhibitors; actives 1.1% (n = 580,000); AID 1671190; also: potency is read from the fitted curve at half-maximal effect; % is scaled to controls: 0 for no effect and ±100 for the full control effect
Target sequence (P18054 whole entry, looked up): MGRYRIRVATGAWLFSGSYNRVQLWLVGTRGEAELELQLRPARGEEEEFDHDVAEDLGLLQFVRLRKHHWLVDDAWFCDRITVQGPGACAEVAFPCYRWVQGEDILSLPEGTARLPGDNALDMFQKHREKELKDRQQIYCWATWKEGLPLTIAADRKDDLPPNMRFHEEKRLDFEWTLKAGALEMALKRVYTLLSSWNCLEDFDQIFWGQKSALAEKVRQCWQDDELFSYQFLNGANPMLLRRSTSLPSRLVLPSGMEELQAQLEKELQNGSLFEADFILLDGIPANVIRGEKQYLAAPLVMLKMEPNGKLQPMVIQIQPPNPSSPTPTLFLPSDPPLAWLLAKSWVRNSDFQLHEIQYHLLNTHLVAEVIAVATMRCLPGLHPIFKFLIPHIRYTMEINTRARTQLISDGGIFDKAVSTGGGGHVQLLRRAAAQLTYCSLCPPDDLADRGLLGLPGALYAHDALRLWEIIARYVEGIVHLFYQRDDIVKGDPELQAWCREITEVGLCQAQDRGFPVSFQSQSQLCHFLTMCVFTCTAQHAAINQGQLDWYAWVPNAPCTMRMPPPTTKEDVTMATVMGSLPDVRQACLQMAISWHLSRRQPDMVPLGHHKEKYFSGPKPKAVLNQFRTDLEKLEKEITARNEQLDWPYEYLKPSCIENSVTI
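Purified human 12hLO (150 nM final) in 25 mM Hepes, 0.01% Triton X-100, pH 7.0 was preincubated 15 min at room temperature with compound. Then 40 uM arachidonic acid was added, 30 min. Hydroperoxide was read by Fe-XO absorbance ratio 573/405 nm.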
IL2 activator – IL-2 activation. actives 0.065% (n = 360,000). activation, % (series mostly up to about 46 µM). IL-2 activation reporter assay, cell-based qHTS; stimulated with anti-CD3/CD4/CD28 beads; in transgenic mouse T cells; in the data active = activation above about 50%; inconclusive = mostly about 30% to 49%; also: 0% is about no effect
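Using fluorescent plate cytometry, EGFP and DsRed are detected in transgenic mouse T cells stimulated 18 h at 37 degrees C with antibody-coated beads after 60 min compound pretreatment.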
Nrf2 activator – Nrf2 pathway activation; AREc32 ARE-luciferase reporter (MCF7-derived line), luminescence, 24 h; Potency, µM (doses to about 46.1 µM), inactives show top-dose activation, hits mostly activators; actives 0.31% (n = 410,000); AID 624171; also: potency is read from the fitted curve at half-maximal effect; % of control where 0% means no effect; nearly all actives have a fitted effect of over 65% in size
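Luminescent ARE reporter assay in AREc32_Fluc cells: overnight plating at 37 deg C, 24 hr compound incubation, Steady-Glo added, 30 min RT before reading.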
uPA generation – blocks generation of uPA at the cell surface; cell surface uPA generation assay, qHTS; Potency, µM (series often up to 38.3 µM), without a hit: at the top dose activity change, negative = inhibition, actives largely listed as inhibitors; actives 0.31% (n = 330,000); AID 540303; active = well fitted inhibition curve with a large enough effect; inconclusive = small, poorly fitted or top-dose-only effect; inactive = no such curve, though single readings can be large or run the other way; tested in mouse RAW 264.7 cells; also: potency is read from the fitted curve at half-maximal effect; % is scaled to controls: 0 for no effect and ±100 for the full control effect; nearly all actives have a fitted effect of over 55% in size
a7 integrin act – activators of alpha7 integrin expression for muscular dystrophy. alpha7betagal myoblasts, beta-gal FDG fluorescence, 48 h. Potency, µM (titrated, usually from 38.3 µM), for the others: at the top dose activation, usual class: activators. actives 0.064% (n = 350,000). AID 624291;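 also: potency is read from the fitted curve at half-maximal effect; 100% = response of the positive control SU9516; nearly all actives have a fitted effect of over 60% in size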
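Alpha7betagal+/- myoblasts (passage 13) were plated 16-24 hr, then exposed to compounds (1:260 dilution of DMSO stock) for 48 hours at 37C. After MPER lysis, β-galactosidase reporter activity was read as FDG fluorescence (ex 480/em 540) after 30 minutes.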
* marks the source's active call; other numbers are inactive results; ? = inconclusive; · = not tested or not shown; ! = not confirmed by another sample; [ ] = another dose, or the depositor's remark. An excerpt weighted towards active compounds, which were near 1.5% of everything screened. Unless noted, calls follow the shape of the dose curve; as a rule, active = well fitted curve in the direction sought with a large enough effect; inconclusive = small, poorly fitted or top-dose-only effect, or another doubt; inactive = no such curve, though single readings can be large; an effect the other way counts as inactive or inconclusive.

SMILES	ALOX12 inh	IL2 activator	Nrf2 activator	uPA generation	a7 integrin act
COCCCNCCCCOc1ccc(OCc2ccccc2)cc1	-17%	-2	0%	?	-64%
COc1ccc(-c2cn3c(n2)CO[C@@H](CNS(C)(=O)=O)C3)cc1	29%[176 µM]	·	·	·	·
O=C1Nc2ccc(Br)cc2C(=O)N2CCN(C(=O)C3CCNCC3)C[C@H]12	5%[176 µM]	·	·	·	·
COc1cccc(OC)c1OCCCN1CCC(Cc2ccccc2)CC1	11µM*	-5	0%	-6%	-50%
Cc1ccc(-n2sc3cc(F)ccc3c2=O)c(C)c1	0.4µM*	-1	9%	·	-57%
Cc1nc(N=Nc2cc([N+](=O)[O-])ccc2Cl)c(COP(=O)(O)O)c(C=O)c1O	11µM*	·	·	·	·
CCOc1cc(NC(=S)Nc2ccccc2OC)c(OCC)cc1NC(=O)c1ccccc1C	45µM*	-1	-1%	0%	-28%
C(=N\NC1=Nc2cccc3cccc1c23)/c1ccccn1	-20%	-1	?	?	-21%
CCn1c(-c2cc(-c3cc(OC)ccc3OC)nc3ccccc23)n[nH]c1=S	20µM*	-2	0%	·	7%
Cc1ccccc1-c1nnc2sc(NC(=O)c3ccc(F)cc3)nn12	32µM*	·	·	·	·
COc1cc(C=NNc2ccc(S(=O)(=O)Nc3ccccc3C(=O)O)cc2[N+](=O)[O-])ccc1O	?	2	0%	1%	8%
Cc1noc(C)c1-c1nccc(NC2CC2)n1	7.1µM*	·	·	·	·
Cc1ccc2cc(C3CC(c4ccco4)=NN3S(C)(=O)=O)c(Cl)nc2c1 (configuration not stated)	?	-1	3%	1%	8%
C=CCn1cc(CN(Cc2ccco2)Cc2cccs2)c(C)n1	13µM*	·	·	·	·
N#CCSc1nccc(/C=C/c2ccccc2)n1	?	-1	11µM*	-11%	7%
Cc1ccc(S(=O)(=O)Nc2nc3ccccc3nc2NCc2ccco2)cc1	-1%	-1	22µM*	?	-65%
COc1cccc(NC(=O)CSC2=C(C#N)C(c3ccc(C(C)C)cc3)C3=C(CCCC3=O)N2)c1 (configuration not stated)	51%	·	·	·	·
COc1cccc(N2C(=O)NC(=NC3CCCC3)C23CCCN(CC2CCCCC2)C3)c1 (configuration not stated)	79µM*	·	·	·	·
COc1cc(C(C)=O)ccc1OCC(O)Cn1nc(C)c(Br)c1C (configuration not stated)	4.5µM*	-3	-1%[9.22 µM]	-2%	-7%
O=c1c(Cc2c(F)cccc2Cl)c(O)ccn1Cc1ccc2c(c1)OCO2	0%	2	0%	2%	6%
CCCCCCCCC(=O)c1c(OC)oc(C=O)cc1=O	7.1µM*	6	3%	·	-14%
Cc1ccc(NC(=O)/C=C/c2ccco2)cc1S(=O)(=O)N1CCCCCC1	?	-2	9%	0.89µM*	-25%
COc1ccc(OC)c(CNC(=O)c2ncoc2-c2cccs2)c1	36%	·	·	·	·
COc1cccc(C(=O)Nc2cc3nn(-c4ccccc4)nc3cc2Cl)c1	-28%	·	·	·	·
COc1ccccc1CNCc1cc(OC)c(OC)c(OC)c1	-44%	1	0%	0%	-10%
SMILES	ALOX12 inh	IL2 activator	Nrf2 activator	uPA generation	a7 integrin act
Clc1ccccc1OCc1nc(-c2ccccn2)no1	0%[57.4 µM]	-1	0%	4%	-11%
CSc1ccc(/C=N/Nc2ccc(Cl)c(C(=O)O)c2)cc1	?	-4	4%	1%	3%
Cn1nnnc1Sc1ncnc2scc(-c3ccccc3Cl)c12	-8%	-1	-2%	10µM*	·
COc1ccc(C)cc1NC(=O)CNC(c1ccccc1)c1ccc(C)cc1 (configuration not stated)	0%	-1	0%	1.8µM*	-20%
Cc1c(C)n(Cc2ccncc2)c2ncn3ncnc3c12	0%	·	·	·	·
Cn1c(-c2ccccc2)c(C(=O)CCl)c2ccccc21	-26%	-1	11%	-17%	-66%
CCCn1c(CNc2ccccc2O)nc2ccccc21	?	0	14µM*	-10%	-43%
Cc1cc(C)c2cc(CN(Cc3nnnn3C3CCCCC3)CC3CCCO3)c(=O)[nH]c2c1 (configuration not stated)	11µM*	0	9%	-5%	-14%
N#Cc1c(N)n[nH]c1CCCNC(=O)c1cc(-c2ccco2)nc2ccccc12	20µM*	·	·	·	·
C(=C\c1ccco1)/c1nc2ccccc2[nH]1	?	-1	?	7.1µM*	-28%
O[C@@H]1CO[C@H]2[C@@H]1OC[C@@H]2n1nnnc1SC1CCCC1	63µM*	·	·	·	·
NC(=O)NCCC1=CCCCC1	-24%	2	0%	-4%	-2%
COc1ccc(CC(=O)Nc2nc(-c3ccc(F)c(F)c3)cs2)cc1	-14%	2	4%	0%	-18%
Brc1ccc(-c2noc(-c3cccnc3)n2)o1	-28%	·	·	·	·
CC(C)N1CCN(S(=O)(=O)c2ccc3ccccc3c2)CC1	0.79µM*	1	1%	-1%	37%
CCOC(=O)c1c(N2C(=O)CC(Sc3ccccc3C(=O)O)C2=O)sc2c1CCCC2 (configuration not stated)	16µM*	-1	6%	-5%	-28%
Cc1cnc(CC2CCN(S(=O)(=O)c3cccc(F)c3)C2)n1C(C)C (configuration not stated)	34%	·	·	·	·
COc1cccc([S+](=O)([O-])N2CCC3(CC2)C(=NC2CCCC2)NC(=O)N3c2cccnc2)c1	7%[6.33 µM]	·	·	·	·
Cc1cccc(-c2n[nH]c(=S)n2/N=C/C=C/c2ccco2)c1	25µM*	0	2.5µM*	11%	-34%
CC(C)(C)C1CCc2c(sc(NC(=O)c3ccccc3Cl)c2C(=O)N2CCOCC2)C1 (configuration not stated)	3%	·	·	·	·
O=C1C2CC=C(Cl)CC2C(=O)N1CCc1c[nH]c2ccccc12 (configuration not stated)	-16%	-2	4%	3%	25%
O=C(NCCN1CCC(n2c(=O)[nH]c3ccccc32)CC1)c1ccc(F)cc1Cl	1.1µM*	0	-1%	·	·
CS(=O)(=O)c1ccc2c(c1)nc1n2[C@@H](CNC2CCCCC2)COC1	15%[176 µM]	·	·	·	·
COc1cc(/C=C2\CC/C(=C\c3ccc(OCCO)c(OC)c3)C2=O)ccc1OCCO	-21%	163*	?	-15%	-4%
CO[C@H]1C(=O)N(C2CCN(C(=O)c3cnn(C)c3)CC2)[C@H]1c1ccncc1	33%	·	·	·	·
